Assay results taken from PubChem BioAssay (NCI).
About 79,000 compounds went through this panel and 15% of them were active in at least one assay; those are over-represented in the sample as a whole. Active and inactive are the calls of the source. Rule as the data show it: active = growth inhibition above about 70%; inactive = the rest.

How the values were obtained:
[1] = NCI Yeast Anticancer Drug Screen. Data for the rad50 strain (AID 155);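 also: 0% = growth of vehicle-only cultures of the same strain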; conditions: S. cerevisiae rad50 strain growth inhibition, active compounds read high
How it was run: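 Yeast carrying a defined DNA repair defect were exposed to test compounds, and growth was compared with vehicle-treated controls to give percent inhibition.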

[2] = NCI Yeast Anticancer Drug Screen. Data for the mec2-1 strain (AID 157); conditions: S. cerevisiae mec2-1 strain, active compounds read high
How it was run: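 Strain: mec2-1 (DNA repair/cell cycle alteration). Compound exposure, then growth measured; inhibition expressed relative to vehicle.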

[3] = NCI Yeast Anticancer Drug Screen. Data for the sgs1 mgt1 strain (AID 161);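 also: 0% = growth of cultures given vehicle only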; conditions: S. cerevisiae sgs1 mgt1 strain, active compounds read high
How it was run: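 Mutant yeast exposed to compound; growth scored against vehicle-only wells.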

[4] = NCI Yeast Anticancer Drug Screen. Data for the cln2 rad14 strain (AID 165);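 also: 0% = growth equal to vehicle treated cultures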; conditions: S. cerevisiae cln2 rad14 strain, active compounds read high
How it was run: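 Compounds are applied to the cln2 rad14 yeast strain, and growth is then compared with that of vehicle-treated cultures to give inhibition.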

[5] = NCI Yeast Anticancer Drug Screen. Data for the bub3 strain (AID 167); conditions: S. cerevisiae bub3 mutant strain, active compounds read high
How it was run: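 Compounds were applied to a genetically altered yeast strain carrying a cell-cycle control defect. Growth inhibition was scored against vehicle-treated controls.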

[6] = NCI Yeast Anticancer Drug Screen. Data for the mlh1 rad18 strain (AID 175); conditions: S. cerevisiae mlh1 rad18 strain growth inhibition, active compounds read high
How it was run: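 Read-out is yeast growth inhibition, calculated against vehicle-only controls. The compound was applied to a strain engineered with DNA damage repair alterations.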

[7] = at 5.0 µM (retest, dose inferred, filed as 0.5)
[8] = at 50.0 µM (retest, dose inferred, filed as 5.0)

Measured: growth inhibition

O=[N+]([O-])c1ccc2c(c1)Cc1cc(O)c(I)cc1-2
inactive: [1]; [7] 3% | [2]; [7] 13% | [3]; [7] 3% | [4]; [7] -10% | [5]; [7] -4% | [6]; [7] -2%
active: [1]; [8] 91% | [1]; at 50.0 µM 97.5% | [2]; [8] 92% | [2]; at 50.0 µM 97.8% | [3]; [8] 93% | [3]; at 50.0 µM 96.7% | [4]; [8] 91% | [4]; at 50.0 µM 95.2% | [5]; [8] 93% | [5]; at 50.0 µM 95.8% | [6]; [8] 95% | [6]; at 50.0 µM 97.2%

Nc1ccc(Cc2ccc(Cl)cc2)cc1
inactive: [1]; [7] -156% | [2]; [7] -51% | [3]; [7] -66% | [4]; [7] -60% | [5]; [7] -66% | [6]; [7] -129%
active: [1]; [8] 93% | [1]; at 50.0 µM 99.2% | [2]; [8] 96% | [2]; at 50.0 µM 99% | [3]; [8] 95% | [3]; at 50.0 µM 99.3% | [4]; [8] 94% | [4]; at 50.0 µM 97.9% | [5]; [8] 95% | [5]; at 50.0 µM 98.8% | [6]; [8] 95% | [6]; at 50.0 µM 99.2%

CC(=O)OC1CCC2(C)C3CCC4(C)C(C(C)CCCC(C)C)CCC4C3CCC23OC13C (configuration not stated)
inactive: [1]; [7] 2% | [1]; [8] 12% | [1]; at 50.0 µM 31.9% | [2]; [7] -17% | [2]; [8] 23% | [2]; at 50.0 µM 6.2% | [3]; [7] -5% | [3]; [8] 52% | [4]; [7] -3% | [4]; [8] 6% | [4]; at 50.0 µM -19.2% | [5]; [7] -3% | [5]; [8] -4% | [5]; at 50.0 µM -8.05% | [6]; [7] 24% | [6]; [8] 59% | [6]; at 50.0 µM 35.7%
active: [3]; at 50.0 µM 72.7%

CCOC(=O)/C=C/c1ccc([N+](=O)[O-])o1
active: [1]; [8] 91% | [1]; at 50.0 µM 73.2% | [2]; [8] 72% | [3]; [8] 93% | [3]; at 50.0 µM 91.5% | [5]; [8] 82% | [6]; [8] 93% | [6]; at 50.0 µM 85.5%
inactive: [1]; [7] 18% | [2]; [7] 3% | [2]; at 50.0 µM 31.4% | [3]; [7] 21% | [4]; [7] 4% | [4]; [8] 58% | [4]; at 50.0 µM 34.5% | [5]; [7] 11% | [5]; at 50.0 µM 27.1% | [6]; [7] 28%

CC(CO)(Nc1ccc([N+](=O)[O-])cc1[N+](=O)[O-])C(=O)O (configuration not stated)
inactive: [1]; [7] 21% | [2]; [7] 14% | [3]; [7] 10% | [3]; [8] -22% | [4]; [7] 1% | [5]; [7] 1% | [6]; [7] 6%
active: [1]; [8] 99% | [1]; at 50.0 µM 97.1% | [2]; [8] 99% | [2]; at 50.0 µM 99% | [3]; at 50.0 µM 98.1% | [4]; [8] 99% | [4]; at 50.0 µM 70.1% | [5]; [8] 99% | [5]; at 50.0 µM 95% | [6]; [8] 99% | [6]; at 50.0 µM 97.5%

O=C(Nc1cccc(Br)c1)Oc1cccc2cccnc12
active: [1]; [8] 97% | [1]; at 50.0 µM 85.7% | [2]; [8] 99% | [2]; at 50.0 µM 89.8% | [3]; [7] 99% | [3]; [8] 99% | [3]; at 50.0 µM 85.3% | [4]; [7] 76% | [4]; [8] 99% | [4]; at 50.0 µM 81.1% | [5]; [7] 91% | [5]; [8] 73% | [5]; at 50.0 µM 87.8% | [6]; [8] 98% | [6]; at 50.0 µM 85%
inactive: [1]; [7] 61% | [2]; [7] 65% | [6]; [7] 64%

CC1SC(=S)N(c2ccc(Cl)cc2)C1=O (configuration not stated)
inactive: [1]; [7] 4% | [1]; [8] 68% | [2]; [7] 0% | [2]; [8] 31% | [3]; [7] 2% | [3]; [8] 47% | [3]; at 50.0 µM 45.5% | [4]; [7] 3% | [4]; [8] 28% | [4]; at 50.0 µM -108% | [5]; [7] -3% | [5]; [8] 28% | [6]; [7] 3% | [6]; [8] 69%
active: [1]; at 50.0 µM 71% | [2]; at 50.0 µM 80.7% | [5]; at 50.0 µM 85.5% | [6]; at 50.0 µM 71.8%

Cc1cccc2cc3c(cc12)c(C)cc1ccccc13
active: [2]; at 50.0 µM 75.1%
inactive: [1]; [7] -4% | [1]; [8] 6% | [1]; at 50.0 µM 64.4% | [2]; [7] -6% | [2]; [8] -9% | [3]; [7] -4% | [3]; [8] 30% | [3]; at 50.0 µM 53% | [4]; [7] -1% | [4]; [8] 1% | [4]; at 50.0 µM 51% | [5]; [7] -22% | [5]; [8] -12% | [5]; at 50.0 µM 61% | [6]; [7] -17% | [6]; [8] 2% | [6]; at 50.0 µM 63.6%

CCOC(=O)c1c(-c2ccccc2)csc1NC(=O)CBr
active: [1]; [8] 98% | [1]; at 50.0 µM 99.1% | [2]; [8] 99% | [2]; at 50.0 µM 98.3% | [3]; [8] 99% | [4]; [8] 98% | [4]; at 50.0 µM 91.8% | [5]; [8] 97% | [5]; at 50.0 µM 94.2% | [6]; [8] 98% | [6]; at 50.0 µM 99.2%
inactive: [1]; [7] 22% | [2]; [7] 11% | [3]; [7] 30% | [3]; at 50.0 µM 52.5% | [4]; [7] 3% | [5]; [7] 7% | [6]; [7] 49%
